The source of these data is PubChem BioAssay.

The assay is described as follows: binders of probe aHhip on microarray, primary screen, stem cell growth factor project, biochemical, small-molecule microarray, fluorescence 635/667 (AID 1087).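 Also: score merges spot fluorescence at 667nm with spot signal to noise ratio.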 The conditions noted are these: higher = more signal.
On to `CCCCC(=C=CC[C@@H](O)c1cccc(OCCO)c1)CCO`, for which the composite z-score is -0.128.

For the molecule `COC(=O)C1(CC(C)C)C=C2C(=C(C(C)C)C(=O)C2C)CN1` (stereo unspecified), the composite z-score is -0.0603.

As to `COCCOC(=O)N1C(=O)[C@@]2(c3cc(C#CCC(C(=O)OC)C(=O)OC)ccc31)[C@H](C(=O)N1CCCCCCC1)[C@H]1C(=O)O[C@H](c3ccccc3)[C@H](c3ccccc3)N1[C@@H]2c1ccccc1OCCO`, the composite z-score was determined as 2.72.

Regarding `C=CCNC(=O)[C@H]1[C@@H]2C(=O)O[C@@H](c3ccccc3)[C@@H](c3ccccc3)N2[C@@H](c2ccc(O)cc2)[C@]12C(=O)Nc1ccc(C#CC3=CCCCC3)cc12`, the composite z-score worked out at 0.199.

Regarding `C=CCC(OC(C)=O)[C@@H]1[C@@H](N(Cc2ccc(-c3cccc(C(F)(F)F)c3)o2)C(=O)c2cccc3ccccc23)c2cc(OCCCO)ccc2N1C(=O)c1ccc2ccccc2n1` (stereo partly specified), the composite z-score was 0.185.

As to `CCC[C@@H]1[C@@H](Sc2ccccc2)[C@@H](C(=O)O)[C@H](c2ccc(C)cc2)N1S(=O)(=O)c1ccc(C)cc1`, the composite z-score was -0.0618.
